# Measurements: PubChem BioAssay AID686978 (National Center for Advancing Translational Sciences (NCATS), 2013)
# Hit rate of the full screen: of about 420,000 compounds, about 64,000 (15%) were called active. Inconclusive results (about 27%) are left out. Calls come from the whole dose curve; as a rule, active = well fitted inhibition curve with a large enough effect; inconclusive = small, poorly fitted or top-dose-only effect; inactive = flat fitted curve, though single readings scatter. A selection follows.
# Assay: qHTS for Inhibitors of human tyrosyl-DNA phosphodiesterase 1 (TDP1): qHTS in cells in absence of CPT; note: nearly all actives have a fitted effect of over 55% in size
# Settings: DT40 Tdp1-/- hTDP1 cells, no CPT, ATP luminescence, 48 h; activity change, negative = growth inhibition: at 46.2 µM (top of the series)
# In short: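 Chicken DT40 Tdp1-/- cells stably complemented with human TDP1 were seeded at 400 cells/well with DMSO in place of 20 nM camptothecin. After compound pinning, cells grew at least 48 hr at 37 °C; viability read by CellTiter-Glo luminescence.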
# % is set by controls: 0 for no effect and ±100 for the full control effect; potency is the fitted concentration of half-maximal effect.
Structure (SMILES),"activity change, negative = growth inhibition",Potency
Cc1cc2ccccn2c1C(=O)c1cccc(S(=O)(=O)N2CCOCC2)c1,,16.4 µM (active)
Cc1nn(C)cc1C(=O)NNC(=S)Nc1ccc(Cl)cc1,-3.84% (inactive),
c1ccc(-c2cnc(CN3CCN(c4ccccc4)CC3)o2)cc1,-4.06% (inactive),
O=C(CCc1ccccc1)NNC(=O)COc1ccc(Cl)cc1,3.05% (inactive),
CC(=O)c1cccc(CN2CCC(CO)(Cc3ccccc3)CC2)c1,-3.52% (inactive),
c1ccc2[nH]c(NCCN3CCOCC3)nc2c1,14.2% (inactive),
Cc1cc(/C=C2/C(=N)N3C(=NC2=O)SN=C3S(C)(=O)=O)c(C)n1-c1ccccc1,-18.8% (inactive),
O=C(Cn1c[n+](CC(=O)c2ccc([N+](=O)[O-])cc2)cn1)c1ccc([N+](=O)[O-])cc1,,20.6 µM (active)
COc1ccc(CCN2CNc3c(c(=O)n(C)c(=O)n3C)C2)cc1OC,,inactive
Cc1ccccc1Nc1nnc(C)c(=O)[nH]1,-2.18% (inactive),
CCOC(=O)c1cc2cc3ccccc3cc2oc1=O,3.19% (inactive),
COc1ccc(Cl)cc1NC(=O)CN1CCN(C(=O)N2CCOCC2)CC1,-16.6% (inactive),
CCSc1nc2sc3c(c2c(=O)n1-c1ccc(C)cc1)CCN(C)C3,,7.31 µM (active)
Cc1ccc(S(=O)(=O)N(Cc2cc3ccccc3[nH]c2=O)CC2CCCO2)cc1 (centres undefined),-12.1% (inactive),
COCc1ccc(CN2CCC(Oc3ccc(C(=O)NCc4ccccn4)cc3)CC2)o1,-22.1% (inactive),
COc1ccc(C(=O)Nc2ccc(NC(=O)C(C)C)nc2)cc1,-7.31% (inactive),
CCOc1ccc(S(=O)(=O)N/N=C(\C)c2ccc(Cl)c(Cl)c2Cl)cc1,-21.3% (inactive),
Cc1ccc(S(=O)(=O)NCCSc2ccccc2)cc1[N+](=O)[O-],-20.9% (inactive),
Cc1nn(C)c(C)c1C(C)NC(=O)c1ccc(OC2CCN(Cc3ccccn3)CC2)cc1 (centres undefined),-8.27% (inactive),
CCc1cccc(CC)c1NC(=O)Cn1c(=O)c(-c2cc(C)ccc2NC(C)=O)nc2ccccc21,1.16% (inactive),
Nc1nonc1-n1nnc(C(=O)N/N=C/C2CCCCC2)c1-c1ccccc1,6.3% (inactive),
Cc1cc(C(=O)NNS(=O)(=O)c2ccccc2C(F)(F)F)nn1C(C)(C)C,-11.6% (inactive),
CCc1ccc(CN2C(=O)c3ccccc3C2C(=O)NCC2CCCO2)cc1 (centres undefined),8.07% (inactive),
COc1ccc(CCNC(=O)CCC(=O)NC2CCCCC2)cc1OC,-5.05% (inactive),
COc1ccc(Cc2nc3ccc(C(=O)NCc4ccccc4Cl)cc3o2)cc1,,16.4 µM (active)

Structure (SMILES),"activity change, negative = growth inhibition",Potency
CC(C)(C)C1CCC(NC(=O)c2cnn3c2NC(=C2CC2)C=C3C(F)F)CC1 (centres undefined),,7.94 µM (active)
CC1CC(C)CN(C(=O)CCNC(=O)Cn2cnc3ccccc3c2=O)C1 (centres undefined),-6.93% (inactive),
COc1ccc(NC(=O)C2CCC(CNc3c(N4CCCCC4)c(=O)c3=O)CC2)c(OC)c1 (centres undefined),-15.1% (inactive),
CC(Cc1ccccc1)C(=O)N(C)Cc1ccccc1 (centres undefined),-13.9% (inactive),
CCC(C(=O)NC1CCCCC1)N(C(=O)c1snc(C(N)=O)c1N)c1ccc(OC)cc1OC (centres undefined),,23.1 µM (active)
CCOC(=O)C1=C(CN2CCCCCC2)NC(=O)NC1c1cccc([N+](=O)[O-])c1 (centres undefined),,20.6 µM (active)
CO[C@H]1[C@@H]2C=CO[C@@H](O[C@H]3O[C@@H](CO)[C@H](O)[C@@H](O)[C@@H]3O)[C@@H]2[C@@]2(CO)O[C@@H]12,-8.69% (inactive),
Cc1cccc(OCc2nnc(SCC(=O)N3CCN(C(=O)c4ccco4)CC3)n2C)c1C,-13.6% (inactive),
COc1ccc(S(=O)(=O)NC(=O)C2(C)CCN2C(=O)COc2ccc(Cl)cc2)cc1 (centres undefined),,inactive
CC1Cc2ccccc2N1S(=O)(=O)c1c(N)n(C)c(=O)n(C)c1=O (centres undefined),0.0607% (inactive),
O=C(CSc1ccc(Cl)cc1)NC1CC1,-18.7% (inactive),
CN1C(=O)CN2CCc3ccccc3C2c2cc(Cl)ccc21 (centres undefined),0.961% (inactive),
O=C1Nc2ccc(Br)cc2/C1=N/N=C/C1=C(N2CCOCC2)C(=C\c2ccccc2)/CC1,,23.1 µM (active)
CC(C)CCN1NC2(CCC(C)CC2)NC1=S (centres undefined),2.78% (inactive),
COC(OC)c1ccnc(SCc2ccccc2Cl)n1,-29.6% (inactive),
c1ccc(Cn2nnc3c(N4CCCCC4)ncnc32)cc1,,8.91 µM (active)
COc1ccc(C2(C)NC(=O)N(CC(=O)c3ccc4c(c3)OCO4)C2=O)cc1 (centres undefined),-20.5% (inactive),
CN[C@@H]1[C@@H](O)[C@@H](O[C@@H]2[C@H](O)[C@H](O[C@H]3OC(CN)=CC[C@H]3N)[C@@H](N)C[C@H]2N)OCC1(C)O (some centres undefined),-2.47% (inactive),
O=C(c1cc(-c2cccc(O)c2)on1)N1CCc2ccccc2C1,-24.1% (inactive),
Cc1ccc(CNC(=O)CCN2C(=O)[C@@H]3Cc4ccccc4CN3C2=O)cc1,2.46% (inactive),
O=C(COC(=O)C1CCCCC1)Nc1ccc([N+](=O)[O-])cc1,-8.96% (inactive),
Cn1c(NCc2cccnc2)nc2cc(-c3ccc(F)cc3)sc2c1=O,-1.95% (inactive),
CCCCCCNCCn1cnc2c(N)ncnc21,5.52% (inactive),
CN(C)C(=O)[C@@H]1C[C@@H](Sc2nc3ccccc3[nH]2)CN1Cc1ccc(Cl)cc1,-22.1% (inactive),
